Screening data (PubChem)
The list is not random: actives were taken first. Their share in the collection is about 2%.
VLA-4 inh = inhibition in a human VLA-4 binding assay; VLA-4 expressing cells, ligand binding flow cytometry; inhibition, % (about 7 µM as worked out from the volumes in the protocol); P13612; actives 0.2% (n = 330,000); in the data active means inhibition above about 50%
Granule exo inh = lytic granule exocytosis inhibition. TALL-104 LAMP-1 surface exposure, flow cytometry; cells stimulated with thapsigargin and PMA. inhibition, % at 10 µM. actives 0.66% (n = 360,000). AID 651702;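 active means inhibition above about 55%, limit read from the data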
NR1D1 modulator = Rev-erb alpha (human) modulation; P20393; Rev-erbα–FITC-DNA binding, fluorescence polarization, 90 min; activity, % at 10 µM; actives 0.79% (n = 370,000); AID 1259318;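 active means activity above about 14%, limit read from the data; passing the limit was not always enough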
ABCB6 inh MLPCN = inhibitors of human ABC transporter ABCB6 | actives 0.19% (n = 360,000) | fluorescence ratio to DMSO, % at 10 µM | Q9NP58 | K562-ABCB6 porphyrin accumulation, flow cytometry, 1 h; stronger effect = lower value;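 active means fluorescence ratio to DMSO below 75%, the collection mean minus 3 SD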;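 further: signal is porphyrin accumulated inside mitochondria; lower ratio means ABCB6 inhibition with less porphyrin fluorescence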
Target sequence (Q9NP58 whole entry, looked up): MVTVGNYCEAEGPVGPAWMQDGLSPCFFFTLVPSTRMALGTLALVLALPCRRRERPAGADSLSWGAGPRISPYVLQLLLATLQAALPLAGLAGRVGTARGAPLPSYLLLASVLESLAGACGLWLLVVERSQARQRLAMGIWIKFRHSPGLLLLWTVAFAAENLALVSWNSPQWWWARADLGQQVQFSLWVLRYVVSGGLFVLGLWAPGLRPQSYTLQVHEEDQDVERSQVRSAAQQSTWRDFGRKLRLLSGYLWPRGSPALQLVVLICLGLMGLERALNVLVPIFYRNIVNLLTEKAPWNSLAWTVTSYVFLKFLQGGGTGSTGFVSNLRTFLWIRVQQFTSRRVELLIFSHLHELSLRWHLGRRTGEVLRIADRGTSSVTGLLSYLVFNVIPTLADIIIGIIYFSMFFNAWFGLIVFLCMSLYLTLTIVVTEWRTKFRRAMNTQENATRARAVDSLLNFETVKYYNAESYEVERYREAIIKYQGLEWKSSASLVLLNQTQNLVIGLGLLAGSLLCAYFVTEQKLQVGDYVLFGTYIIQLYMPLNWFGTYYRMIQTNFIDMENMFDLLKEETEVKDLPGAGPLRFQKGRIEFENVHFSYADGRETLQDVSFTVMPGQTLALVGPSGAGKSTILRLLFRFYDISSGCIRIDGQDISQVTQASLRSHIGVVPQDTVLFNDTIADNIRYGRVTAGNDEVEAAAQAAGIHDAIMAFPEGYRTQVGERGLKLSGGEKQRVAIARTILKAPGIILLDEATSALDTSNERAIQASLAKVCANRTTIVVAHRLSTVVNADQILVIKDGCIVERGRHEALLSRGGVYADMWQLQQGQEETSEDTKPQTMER
PG9 Ab binder = small molecules binding HIV-1 gp120 antibody PG9 | AID 624416 | TR-FRET gp120-PG9 antibody binding | actives 0.43% (n = 360,000) | inhibition, % at 6.7 µM; in the data active means inhibition above about 8.5%
Exocytosis CP01 = lytic granule exocytosis inhibition; shares compounds with Granule exo inh; inhibition, % at 10 µM; TALL-104 cells, LAMP-1 externalization, flow cytometry; stimulated with PMA plus thapsigargin; actives 11% (n = 1,500); AID 651954; in the data active means inhibition above about 60%
Each line names hits and unclear results; the compound was inactive in the other large screens (follow-up assays come after a bar, where shown).

N#CC1C(=O)c2ccccc2C1c1ccccc1 (configuration not stated)	Granule exo inh 64, ABCB6 inh MLPCN inconclusive (no result: VLA-4 inh) | Exocytosis CP01 inactive
COc1cc(CN2CCCC(N3CCN(c4ccc(F)cc4)CC3)C2)ccc1F (configuration not stated)	Granule exo inh 61 | Exocytosis CP01 inactive
CN(C)/C=C\C(=C/C(=O)C(F)(F)F)Nc1ccccc1Oc1ccccc1	Granule exo inh 77 | Exocytosis CP01 inactive
Cc1cccn2c(=O)c3cc(C(=O)NCCc4ccccc4)sc3nc12	Granule exo inh 92 | Exocytosis CP01 inactive
CCOC(=O)N1CCN(S(=O)(=O)c2ccc(OCC(=O)OC)cc2)CC1	none
CCOc1cc(/C=C2\C(=O)NN(c3ccccc3)C2=O)cc([N+](=O)[O-])c1O	none
COC(=O)C(CC(C)C)N(Cc1ccc(Br)cc1)S(=O)(=O)CCl (configuration not stated)	none (no result: VLA-4 inh, Granule exo inh, ABCB6 inh MLPCN)
O=C(O)CCCC(=O)Nc1ccc(Oc2ncnc3cc(Cl)ccc23)nc1	none
CCCCn1c(-c2nonc2NC(=O)c2ccccc2Cl)nc2ccccc21	Granule exo inh 77 (no result: VLA-4 inh) | Exocytosis CP01 inactive
C[C@H](c1ccccc1)N1C[C@@H](COCc2ccccc2)Oc2cc(N3CC[C@@H](N(C)C)C3)ccc2S1(=O)=O	Granule exo inh 63 (no result: VLA-4 inh) | Exocytosis CP01 inactive
c1ccc(CC2CCN(c3ncnc4sccc34)CC2)cc1	Granule exo inh 63 (no result: VLA-4 inh) | Exocytosis CP01 inactive
CCCCCCCC(=O)CC[C@@H]1[C@@H](C/C=C\CCCC(=O)O)[C@@H](O)C[C@H]1O	none (no result: VLA-4 inh, Granule exo inh, ABCB6 inh MLPCN, PG9 Ab binder)
Cc1cc2c(nc1C)CCCN2Cc1ccccc1C(F)(F)F	none (no result: VLA-4 inh, Granule exo inh, ABCB6 inh MLPCN)
CCOC(=O)c1ccc(NC(=O)c2ccc(CN3CCc4ccccc4C3)cc2)cc1	Granule exo inh 70 | Exocytosis CP01 inactive
CC(=O)OCc1c(C(F)(F)F)nn(C)c1Oc1ccccc1	none
O=C(C1=C(O)C(=O)N(CCN2CCOCC2)C1c1ccco1)c1cc2ccccc2o1 (configuration not stated)	none
Cc1nc2ccc(NC(=O)c3cc(F)cc(F)c3)cc2c(=O)[nH]1	none (no result: VLA-4 inh, Granule exo inh, ABCB6 inh MLPCN, PG9 Ab binder)
Cc1cccc(CN2CCc3c([nH]c4ccccc34)C2CC(C)C)n1 (configuration not stated)	Granule exo inh 63 | Exocytosis CP01 inactive
NC(=O)c1ccccc1NC(=O)Nc1cccc(Cl)c1	none
CCN(CC)S(=O)(=O)c1cccc(NC(=O)c2cc(-c3cccs3)nn2-c2ccccc2)c1	none
CCCOc1ccc(/C(O)=C2/C(=O)C(=O)N(CCCn3ccnc3)C2c2cccs2)cc1 (configuration not stated)	none
c1ccc(Oc2nc(-c3cccnc3)nc3ccccc23)cc1	Granule exo inh 83 | Exocytosis CP01 inactive
CCN(CC)C(=O)CC[C@H]1CC[C@]2(CCCN(S(=O)(=O)C3CCCCC3)C2)O1	none (no result: VLA-4 inh, Granule exo inh, ABCB6 inh MLPCN, PG9 Ab binder)
CC(=O)N1CCN(C(=O)Cn2c(=O)oc3ccccc32)CC1	none
O=C(C1=C(O)C(=O)N(CCN2CCOCC2)C1c1cccc([N+](=O)[O-])c1)c1cc2ccccc2o1 (configuration not stated)	none (no result: VLA-4 inh)
CCCS(=O)(=O)Nc1ccc(Nc2c3ccccc3nc3ccccc23)c(OC)c1	Granule exo inh 78 (no result: VLA-4 inh) | Exocytosis CP01 89
O=C(COCc1ccccc1)NC1CCCCN(Cc2cccc(Cl)c2)C1=O (configuration not stated)	none (no result: VLA-4 inh, Granule exo inh, ABCB6 inh MLPCN, PG9 Ab binder)
CC(=O)N(CCC(Cc1ccccc1)c1ccc2c(c1)OCO2)Cc1ccc(Cl)cc1 (configuration not stated)	Granule exo inh 90 | Exocytosis CP01 inactive
CN1Cc2c(N3CCOCC3)nc3sc(C(=O)c4ccc(Br)cc4)c(N)c3c2CC1(C)C	Granule exo inh 61 | Exocytosis CP01 75
COc1ccc(CC(=O)NCC2CCCN(Cc3ccc(F)c(OC)c3)C2)cc1 (configuration not stated)	Granule exo inh 59 | Exocytosis CP01 inactive
Cc1cccn2c(=O)c3cc(C(=O)NCCc4ccccc4)c(=N)n(Cc4ccco4)c3nc12	Granule exo inh 78 | Exocytosis CP01 inactive
